# Test results: PubChem BioAssay
# Active and inactive are the calls of the source. Unless noted, no rule for the calls is given here.
# Tests used:
# [1] = compound effects on lung adenocarcinoma cell viability – A549, calcein-AM fluorescence, 48 h, basal, profiling panel (AID 1162); conditions: higher = more signal; also: test concentration not given here
# [2] = compound effects on differentiated 3T3-L1 adipocyte viability – cell-based, 3T3-L1 adipocytes, calcein-AM fluorescence, 48 h, basal, profiling panel (AID 1163); conditions: 3T3-L1 adipocytes viability, higher = more signal; also: test concentration not given here
# [3] = compound effects on hepatocellular carcinoma cell viability – HepG2, calcein-AM fluorescence, 48 h, basal, profiling panel (AID 1164); conditions: higher = more signal; also: test concentration not given here
# [4] = compound effects on multiple myeloma cell viability – MM1S, calcein-AM fluorescence, 48 h, basal, profiling panel (AID 1165); conditions: higher = more signal; also: test concentration not given here
# [5] = calcein-AM signal in unstimulated myeloma cells – cell-based, calcein-AM fluorescence, 48 h, PK04 Diversity Set, profiling panel (AID 1166); conditions: RPMI8226 myeloma viability, higher = more signal;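 also: cells grown under basal conditions without added stimulus; test concentration not given here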
# [6] = JC-1 mitochondrial signal, unstimulated HepG2 cells – cell-based, JC-1 fluorescence, 24 h, 100 nL compound, profiling panel (AID 1167); conditions: HepG2 mitochondrial potential, higher = more signal; also: test concentration not given here
# [7] = JC-1 mitochondrial signal, unstimulated adipocytes – cell-based, JC-1 fluorescence, 3T3-L1 adipocytes, 24 h, 100 nL compound, profiling panel (AID 1168); conditions: JC-1 mitochondrial fluorescence, higher = more signal, called active from +8 up or from −8 down; also: test concentration not given here
# [8] = JC-1 mitochondrial signal, unstimulated myeloma cells – cell-based, JC-1 fluorescence, RPMI8226, 24 h, 100 nL compound, profiling panel (AID 1169); conditions: JC-1 mitochondrial potential fluorescence, higher = more signal; also: test concentration not given here
# [9] = JC-1 mitochondrial signal, unstimulated MM1S myeloma – cell-based, JC-1 fluorescence, 24 h, 100 nL compound, profiling panel (AID 1170); conditions: MM1S mitochondrial potential, higher = more signal; also: test concentration not given here
# [10] = resazurin metabolic signal in A549 cells – cell-based, resazurin fluorescence, 24 h, PK04 Diversity Set, profiling panel (AID 1171); conditions: A549 viability, higher = more signal, called active from +8 up or from −8 down; also: test concentration not given here
# [11] = resazurin metabolic signal in HepG2 cells – cell-based, resazurin fluorescence, 24 h, PK04 Diversity Set, profiling panel (AID 1172); conditions: HepG2 viability, higher = more signal; also: test concentration not given here
# [12] = budding yeast growth changes without added modifier – OD600, strain BY4716, 24 h, basal condition, primary screen (AID 1173); conditions: S. cerevisiae BY4716 growth, OD600, 24 h; higher = more signal, called active from +8 up or from −8 down
# [13] = viability profiling in MM1S myeloma cells – cell-based, resazurin fluorescence, basal, 24 h, PK04 Diversity Set, profiling panel (AID 1174); conditions: higher = more signal, called active from +8 up or from −8 down; also: test concentration not given here
# [14] = molecular target: Dihydroorotate dehydrogenase (quinone), mitochondrial (Plasmodium falciparum (isolate 3D7)) (UniProt Q08210); assay: inhibition of P. falciparum DHODH – biochemical, C-terminal His tag, absorbance 600 nm, primary screen (AID 1175); conditions: PfDHODH enzyme, DCIP absorbance 600 nm; higher = more signal, called active from +8 up or from −8 down;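 also: recombinant parasite enzyme with a five histidine tag at its C terminus; test concentration not given here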
# Chain of Dihydroorotate dehydrogenase (quinone), mitochondrial (Plasmodium falciparum (isolate 3D7)) (Q08210 whole entry, looked up): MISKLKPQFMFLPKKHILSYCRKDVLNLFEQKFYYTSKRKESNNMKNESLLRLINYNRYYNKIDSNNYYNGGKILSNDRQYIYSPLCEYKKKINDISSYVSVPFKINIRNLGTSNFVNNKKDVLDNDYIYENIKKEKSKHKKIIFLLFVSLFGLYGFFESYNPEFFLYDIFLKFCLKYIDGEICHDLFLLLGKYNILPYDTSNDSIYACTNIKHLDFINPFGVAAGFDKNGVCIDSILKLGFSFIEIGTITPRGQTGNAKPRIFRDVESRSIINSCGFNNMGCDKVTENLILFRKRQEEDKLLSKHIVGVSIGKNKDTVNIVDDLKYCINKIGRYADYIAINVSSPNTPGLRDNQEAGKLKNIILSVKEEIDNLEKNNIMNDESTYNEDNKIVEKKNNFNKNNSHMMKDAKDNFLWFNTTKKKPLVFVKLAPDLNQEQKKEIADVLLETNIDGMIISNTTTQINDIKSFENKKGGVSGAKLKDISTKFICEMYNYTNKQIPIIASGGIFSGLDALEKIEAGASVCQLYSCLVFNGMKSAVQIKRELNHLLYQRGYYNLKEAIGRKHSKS
# [15] = inhibition of PAO1 biofilm formation – strain PAO1, LB-PBS medium, absorbance 600 nm, primary screen (AID 1176); also: test concentration not given here; conditions: P. aeruginosa PAO1 growth/biofilm, A600, 12 h; higher = more signal
# [16] = growth modulation of vineyard yeast isolate – strain RM11-1a, OD600, basal, 24 h, primary screen (AID 1177);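 also: cultures grown under basal conditions with no added stressor; test concentration not given here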; conditions: S. cerevisiae RM11-1a growth, OD600, 24 h; higher = more signal, called active from +8 up or from −8 down
# [17] = growth of efflux-deficient E. coli DRC39 – strain DRC39, OD650, 24 h, E. coli filamentation inducers, primary screen (AID 1178);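 also: growth measured as culture turbidity by optical density at 650 nm; test concentration not given here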; conditions: E. coli DRC39 acrAB, higher = more signal, called active from +8 up or from −8 down
# [18] = growth of efflux-deficient E. coli DRC39 – strain DRC39, OD650, 48 h, E. coli filamentation inducers, primary screen (AID 1179);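 also: screen aims at cell division blockers that make cells filament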; conditions: E. coli DRC39 delta-acrAB growth, higher = more signal, called active from +8 up or from −8 down
# [19] = viability profiling in RPMI8226 myeloma cells – cell-based, resazurin fluorescence, basal, 24 h, PK04 Diversity Set, profiling panel (AID 1180); conditions: higher = more signal;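 also: RPMI8826 multiple myeloma cell line at 5000 cells per well; test concentration not given here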
# [20] = molecular target: E3 ubiquitin-protein ligase XIAP (Homo sapiens) (UniProt P98170); assay: small molecules binding XIAP protein – biophysical, small-molecule microarray, fluorescence 635 nm, primary screen (AID 1181); conditions: higher = more signal;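 also: score merges 667 nm emission and signal to noise over triplicate slides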
# Chain of E3 ubiquitin-protein ligase XIAP (Homo sapiens) (P98170 whole entry, looked up): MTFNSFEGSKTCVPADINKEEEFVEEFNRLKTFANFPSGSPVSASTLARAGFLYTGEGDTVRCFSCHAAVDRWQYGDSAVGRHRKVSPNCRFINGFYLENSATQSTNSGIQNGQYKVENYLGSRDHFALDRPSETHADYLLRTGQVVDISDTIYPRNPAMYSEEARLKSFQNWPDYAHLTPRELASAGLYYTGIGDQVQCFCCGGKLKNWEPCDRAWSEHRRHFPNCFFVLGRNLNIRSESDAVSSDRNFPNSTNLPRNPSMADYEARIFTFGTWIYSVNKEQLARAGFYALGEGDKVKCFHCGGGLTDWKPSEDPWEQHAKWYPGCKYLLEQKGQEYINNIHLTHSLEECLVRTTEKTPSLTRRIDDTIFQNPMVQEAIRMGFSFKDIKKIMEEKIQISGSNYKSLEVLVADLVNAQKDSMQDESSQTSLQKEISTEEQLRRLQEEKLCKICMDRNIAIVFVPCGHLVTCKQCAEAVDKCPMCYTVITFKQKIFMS
SMILES,z-score [1],z-score [2],z-score [3],z-score [4],z-score [5],z-score [6],z-score [7],z-score [8],z-score [9],z-score [10],z-score [11],z-score [12],z-score [13],composite z-score [14],z-score [15],z-score [16],z-score [17],z-score [18],z-score [19],composite z-score [20]
COc1ccc(O[C@H]2C=C[C@@H](c3ccccc3)O[C@@H]2CON=CC[C@@H]2C=C[C@H](OC(C)=O)[C@@H](COC(C)=O)O2)cc1,0.0639,-0.0129,-0.555,0.306,-1.17,-1.33,-0.112 (inactive),-0.0648,0.491,-0.247 (inactive),0.185,2.06 (inactive),-0.0893 (inactive),0.0159 (inactive),0.405 (inactive),1.34 (inactive),0.503 (inactive),-0.185 (inactive),-0.604,0.0391
O=C1[C@H]2[C@H]3[C@H](O)[C@H](O)CC(=NOCc4ccccc4)[C@@H]3CC[C@H]2C(=O)N1c1ccc(F)cc1F,0.504,-0.23,0.688,0.635,1.13,1.51,-0.371 (inactive),-0.261,-1.57,-1.03 (inactive),0.0979,-0.584 (inactive),0.253 (inactive),-1.42 (inactive),0.86 (inactive),-2.15 (inactive),-0.018 (inactive),-0.714 (inactive),-1.19,-0.0563
CCOC(=O)NN=C1C[C@@H](O)[C@@H](O)[C@@H]2[C@@H]3C(=O)N([C@@H](C)c4ccccc4)C(=O)[C@@H]3CC[C@H]12,-0.0339,-0.584,-0.102,0.136,-0.177,-0.39,0.29 (inactive),0.104,-0.476,-0.193 (inactive),0.384,0.448 (inactive),-0.495 (inactive),-0.309 (inactive),0.0942 (inactive),-0.362 (inactive),-0.212 (inactive),-0.102 (inactive),0.331,-0.0076
CSCC[C@@H]1NC(=O)CC=C[C@@H](C)COC(=O)[C@@H](C)COC1=O,0.63,0.115,1.47,0.269,0.341,0.852,0.0903 (inactive),-0.994,-0.122,0.377 (inactive),0.414,-0.739 (inactive),0.574 (inactive),0.0037 (inactive),-0.708 (inactive),-0.24 (inactive),0.422 (inactive),-0.962 (inactive),0.249,-0.0525
C[C@@H]1NC(=O)[C@@H](C)COC(=O)[C@H](C)NC(=O)[C@@H](C)COC1=O,-0.838,1.19,0.1,-0.426,-0.604,0.503,0.42 (inactive),0.0799,0.307,0.228 (inactive),0.0907,-2.62 (inactive),-0.325 (inactive),-3.05 (inactive),0.365 (inactive),-1.09 (inactive),-0.0144 (inactive),-1.87 (inactive),0.18,0.0714
Cc1cc2c(c(=O)o1)[C@@H](O)[C@H]1O[C@H]1C2=O,-0.223,0.374,0.123,0.65,-1.15,-0.352,-0.659 (inactive),-0.141,0.0583,-0.588 (inactive),-0.721,-0.582 (inactive),0.166 (inactive),0.664 (inactive),-0.67 (inactive),0.322 (inactive),-0.729 (inactive),-1.26 (inactive),-0.535,0.13
C[C@H]1CC[C@H]2C(=O)OC(CO)CN2[C@@H]1c1ccc(Br)cc1 (stereo not given in full),0.228,0.764,-0.592,-2.22,0.0966,0.292,-0.18 (inactive),0.859,0.23,0.746 (inactive),0.228,-1.23 (inactive),-0.0363 (inactive),-0.0747 (inactive),0.967 (inactive),-0.373 (inactive),-0.472 (inactive),-0.304 (inactive),0.979,0.213
CC(C)CON=C1C[C@@H](O)[C@@H](O)[C@@H]2[C@@H]3C(=O)N(C(C)(C)C)C(=O)[C@@H]3CC[C@H]12,0.539,-0.519,-0.248,0.246,0.0151,-0.772,-0.697 (inactive),-0.369,-0.465,-0.77 (inactive),-0.184,0.528 (inactive),-0.426 (inactive),0.15 (inactive),-0.613 (inactive),-0.131 (inactive),0.366 (inactive),0.476 (inactive),-0.246,-0.102
C#CCCCON=C1[C@H]2CCn3c(=O)n(-c4ccccc4)c(=O)n3[C@H]2[C@H](O)[C@@H]2O[C@H]12,-0.212,0.356,1.09,0.0128,-0.352,0.85,0.182 (inactive),1.03,-0.61,-1.39 (inactive),-0.775,-1.34 (inactive),-2.23 (inactive),-1.16 (inactive),0.352 (inactive),-1.93 (inactive),-0.536 (inactive),-0.231 (inactive),-1.7,-0.147
